Out of some 310,000 compounds screened, about 14,000 (4.5%) showed an effect of 50% or more. Effects have a minus sign here. What follows is part of a selection rich in strong results, with near analogues and random picks from the rest.
What follows are compounds tested against human ether-à-go-go-related gene (hERG) potassium channel (human, UniProt Q12809) (assay: primary screen, population patch clamp on CHO cells stably expressing hERG; higher = less effect of the substance).
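Note: peak tail current of the secondary pulse compared with the same well before compound.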

Sequence of human ether-à-go-go-related gene (hERG) potassium channel (Q12809 whole entry, looked up): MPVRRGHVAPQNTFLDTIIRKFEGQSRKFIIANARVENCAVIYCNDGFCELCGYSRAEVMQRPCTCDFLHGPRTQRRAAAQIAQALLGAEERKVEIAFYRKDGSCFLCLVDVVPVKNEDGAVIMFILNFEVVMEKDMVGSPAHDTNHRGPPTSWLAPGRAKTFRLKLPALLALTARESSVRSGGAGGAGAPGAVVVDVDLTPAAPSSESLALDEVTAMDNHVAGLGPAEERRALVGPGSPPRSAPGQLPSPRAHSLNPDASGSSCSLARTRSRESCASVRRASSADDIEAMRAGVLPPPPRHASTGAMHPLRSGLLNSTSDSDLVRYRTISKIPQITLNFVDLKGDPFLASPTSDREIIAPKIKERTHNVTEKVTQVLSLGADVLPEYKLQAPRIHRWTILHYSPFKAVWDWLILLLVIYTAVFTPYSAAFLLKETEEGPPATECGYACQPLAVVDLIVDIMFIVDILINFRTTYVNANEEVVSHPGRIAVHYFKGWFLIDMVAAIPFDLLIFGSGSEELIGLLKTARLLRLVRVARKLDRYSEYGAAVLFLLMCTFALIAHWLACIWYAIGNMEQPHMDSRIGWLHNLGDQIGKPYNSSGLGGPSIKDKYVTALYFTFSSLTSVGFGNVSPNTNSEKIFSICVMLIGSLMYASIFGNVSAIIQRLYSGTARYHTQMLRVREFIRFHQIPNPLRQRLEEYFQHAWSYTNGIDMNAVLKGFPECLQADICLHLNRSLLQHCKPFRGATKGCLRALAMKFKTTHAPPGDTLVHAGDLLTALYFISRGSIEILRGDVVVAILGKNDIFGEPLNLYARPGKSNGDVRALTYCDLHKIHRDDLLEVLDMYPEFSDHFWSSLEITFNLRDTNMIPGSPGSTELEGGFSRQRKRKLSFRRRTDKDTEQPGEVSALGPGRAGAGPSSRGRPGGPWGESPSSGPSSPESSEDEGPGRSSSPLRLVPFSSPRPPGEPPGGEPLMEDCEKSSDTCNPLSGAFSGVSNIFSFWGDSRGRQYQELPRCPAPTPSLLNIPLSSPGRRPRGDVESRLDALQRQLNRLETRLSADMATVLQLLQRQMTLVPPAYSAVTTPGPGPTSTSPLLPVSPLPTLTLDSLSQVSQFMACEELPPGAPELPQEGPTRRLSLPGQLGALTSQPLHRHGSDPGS

SMILES	hERG current change (%, negative = inhibition) at 10uM [%]
Cc1ccc(NC(=O)N2C(=O)C3(OCCO3)c3ccccc32)cc1	18.2
CC1(OC(=O)C2CCCC2)C(=O)C=C2C=C(c3ccsc3)N(CCCCO)C=C2C1=O (centres unmarked)	1.16
CN(C)CCN(Cc1ccco1)S(=O)(=O)c1ccc(-c2ccc(=O)[nH]n2)s1	-64.4
Cc1ccc(OCC(O)Cn2c(N3CCCCC3)nc3c2c(=O)[nH]c(=O)n3C)cc1 (centres unmarked)	9.46
Cc1ccc(-c2cccc(CN3CCN(C(C)C)C(CCO)C3)c2)o1 (centres unmarked)	13.4
CC1(C)Cc2cccc(OCC(=O)NCc3cccs3)c2O1	-0.101
O=S(=O)(c1ccc(F)cc1)c1nc(-c2ccccc2F)oc1N1CCCCC1	-20
COc1cccc(CC(=O)NC2CCCN(Cc3ccccc3F)C2)c1 (centres unmarked)	-5.72
COc1ccc(-c2cc3ccccc3n2CC(O)CN2CCCCC2)cc1.O=C(O)C(=O)O (centres unmarked)	-79.6
O=C(CCCCn1c(=O)[nH]c2ccccc2c1=O)N1CCN(c2cccc(C(F)(F)F)c2)CC1	-56.1
O=C1CN(C(=O)CN2CCCCC2)C(c2ccccc2)c2cc(Br)ccc2N1 (centres unmarked)	-66.5
CC(=O)Nc1ccc(OCc2cccc([N+](=O)[O-])c2)cc1	8.84
O=C(CSc1nnc(-c2ccccc2Br)o1)Nc1cccc2ccccc12	5.79
COc1ccc(NS(=O)(=O)c2cccc(C(=O)NCC(c3ccccc3OC)N3CCCC3)c2)cc1 (centres unmarked)	-55.4
Cn1c(=O)c2c(nc(NC3CCCCC3)n2Cc2ccccc2)n(C)c1=O	14.2
COc1ccc(/C=C/C(=O)NCCCN2CCOCC2)cc1	-29.4
O=C(NC1CCC(=O)N(CCSc2ccccc2)CC1)OCc1ccccc1 (centres unmarked)	-59.2
CCN1CCN(c2ncnc3scc(-c4ccc(C)cc4)c23)CC1	-22.5
Cc1cc(C(=O)N/N=C/c2cc(Br)c(Br)o2)n[nH]1	16
CCOCCCn1c(=NC(=O)c2cccnc2)c(C(=O)OCC)cc2c(=O)n3ccccc3nc21	-70.1
Cc1ccc(CNC(=O)c2ccc(Cn3cc(-c4ccc(C)cc4)nc3-c3ccncc3)cc2)cc1	5.94
COc1ccc(NC(=O)CSCC(=O)N=c2sccn2C)cc1	11

SMILES	hERG current change (%, negative = inhibition) at 10uM [%]
Cc1ccc(C(=O)O)cc1S(=O)(=O)N1CCC(C(=O)O)CC1	-4.77
O=[N+]([O-])c1cccc(S(=O)(=O)NCc2ccncc2)c1	19.4
CCOC(=O)C1CCCN(c2c(NCCN3CCCCC3C)c(=O)c2=O)C1 (centres unmarked)	5.47
Cc1cccn2c(CN3CCCC(c4ccccc4)C3)c(C(=O)N3CCOCC3)nc12 (centres unmarked)	-68.7
COc1ccc(C2CC(c3ccccc3)=NN2C(=O)CN2CCN(Cc3ccccc3)CC2)cc1 (centres unmarked)	-31.2
CC(C)c1ccc(OCC(=O)Nc2ccccc2C(=O)N2CCOCC2)cc1	-18.9
COc1ccc(C(=O)NNc2cc(C)nc(NNC(=O)c3ccc(OC)cc3)n2)cc1	7.94
Cc1ccc(CS(=O)(=O)c2ccc(C(=O)N3CCN(c4ccccn4)CC3)cc2[N+](=O)[O-])cc1	-43.9
CN(c1ccccc1)S(=O)(=O)c1cccc(NC(=O)Cn2cnc3ccccc3c2=O)c1	-48.3
Cc1ccc(NC(=O)[C@H](Cc2c[nH]c3ccccc23)NC(=O)[C@@H]2Cc3ccccc3CN2)c(C)c1	-30.1
CCc1cc(C(=O)N2CCCC(CNC(=O)c3ccc(-c4ccccc4)cc3)C2)no1 (centres unmarked)	-58.1
CCOC(=O)N1CCC(NS(=O)(=O)c2ccc3c(c2)oc(=O)n3C)CC1	1.74
CC(=O)Nc1ccc(S(=O)(=O)NCCSCc2ccccc2Cl)cc1	2.92
COc1ccc(C2c3ccc4ccccc4c3Oc3ncn(Cc4ccco4)c(=N)c32)cc1OC (centres unmarked)	-62.9
CC(=O)c1ccc(N2CCN(C(=O)Nc3ccc(Cl)cc3)CC2)cc1	-8.35
COc1ccc(C2=CC3=C(Br)C(=O)C(C)(O)C(=O)C3=CO2)cc1 (centres unmarked)	11.9
CC(Oc1ccc(F)cc1)C(=O)NN (centres unmarked)	18.6
Cc1cc(C)c(S(=O)(=O)Nc2ccc(OCC(=O)O)cc2)c(C)c1	6.93
Cc1nn(-c2cccc(Cl)c2)c2nc(-c3ccco3)cc(C(=O)O)c12	19
COC(=O)c1ccc2c(=O)n(CCN3CCOCC3)c(SCC(=O)Nc3cccc(OC)c3)nc2c1	-37.9
COCCNC(=O)c1ccccc1NS(=O)(=O)c1ccc(Br)s1	0.678
COc1ccc(CNC(=O)CN(C(=O)c2csnn2)c2cccc3c2CCCC3)cc1	-14.9

Reference: PMC4336329 (PLoS ONE, 2015)
